The source made the active and inactive calls.
Assays:
[1] = system: Plasmodium falciparum Sir2 (PF13_0152, Sir2A); assay: Plasmodium falciparum Sir2A binding compounds – biochemical, small-molecule microarray, 635 nm fluorescence, primary screen (AID 1098); settings: fluorescence 635 nm, higher = more signal;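 note: score merges spot fluorescence intensity with its signal-to-noise ratio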
[2] = probe aDKK1 binding to arrayed compounds – biochemical, biotinylated probe, 635/667 nm fluorescence, primary screen (AID 1099); settings: small-molecule microarray, higher = more signal;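 note: score merges 667nm spot fluorescence with signal to noise across triplicate slides; reference of the scale not given here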
[3] = probe aCHRDL2 binding to arrayed compounds – biochemical, biotinylated probe, 635/667 nm fluorescence, primary screen (AID 1100); settings: small-molecule microarray, higher = more signal
[4] = change in splice reporter luminescence, either direction, cell-based, HEK293, spliceosome inhibition project, primary screen (AID 1101); settings: HEK293 splicing luciferase reporter, 24 h, higher = more signal, called active from +8 up or from −8 down;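 note: HEK293 cells carrying a splicing-competent luciferase reporter gene; test concentration not given here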
[5] = molecular target: Fibroblast growth factor 10 (Homo sapiens) (UniProt O15520); assay: compounds binding fibroblast growth factor 10 – biochemical, small-molecule microarray, 635 nm fluorescence, primary screen (AID 1102); settings: FGF10 binding, fluorescence 635 nm, higher = more signal
[6] = system: glycogen synthase kinase-3 (GSK3A per assay name; protocol says GSK3B); assay: compounds binding glycogen synthase kinase-3 – biochemical, small-molecule microarray, 635 nm fluorescence, GSK3A, primary screen (AID 1103); settings: fluorescence 635 nm, higher = more signal; note: the record names both GSK3A and GSK3B
[7] = molecular target: Epidermal growth factor receptor (Homo sapiens) (UniProt P00533); assay: compounds binding epidermal growth factor receptor – biochemical, small-molecule microarray, 635 nm fluorescence, primary screen (AID 1104); settings: EGFR binding, higher = more signal;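 note: score merges 667 nm emission intensity with spot signal to noise over triplicate slides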
[8] = molecular target: Follistatin-related protein 3 (Homo sapiens) (UniProt O95633); assay: compounds binding follistatin-related protein 3 – biochemical, small-molecule microarray, 635 nm fluorescence, primary screen (AID 1105); settings: FSTL3 binding, higher = more signal;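 note: score merges emission near 667 nm and signal to noise per printed spot across three slides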
[9] = molecular target: Dickkopf-related protein 1 (Homo sapiens) (UniProt O94907); assay: small molecules binding DKK1 protein – biochemical, small-molecule microarray, 635 nm fluorescence scan, primary screen (AID 1106); settings: higher = more signal;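 note: score merges emission near 667 nm with signal to noise over three replicate slides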
[10] = system: Inhibin beta A chain (activin A); assay: small molecules binding activin A – biochemical, small-molecule microarray, 635 nm fluorescence scan, primary screen (AID 1107); settings: INHBA, higher = more signal;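 note: mouse activin A protein probed at 4.33 µg/mL on printed slides; score merges bound-protein fluorescence near 667 nm with spot signal-to-noise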

Sequence of Follistatin-related protein 3 (Homo sapiens) (O95633 whole entry, looked up): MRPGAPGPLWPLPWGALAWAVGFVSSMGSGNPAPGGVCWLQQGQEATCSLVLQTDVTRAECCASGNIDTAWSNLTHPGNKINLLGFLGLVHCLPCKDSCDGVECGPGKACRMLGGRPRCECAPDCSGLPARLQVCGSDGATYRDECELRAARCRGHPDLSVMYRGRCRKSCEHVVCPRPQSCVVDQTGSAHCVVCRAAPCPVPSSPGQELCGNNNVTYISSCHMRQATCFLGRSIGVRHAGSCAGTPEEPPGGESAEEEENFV
Sequence of Epidermal growth factor receptor (Homo sapiens) (P00533 whole entry, looked up): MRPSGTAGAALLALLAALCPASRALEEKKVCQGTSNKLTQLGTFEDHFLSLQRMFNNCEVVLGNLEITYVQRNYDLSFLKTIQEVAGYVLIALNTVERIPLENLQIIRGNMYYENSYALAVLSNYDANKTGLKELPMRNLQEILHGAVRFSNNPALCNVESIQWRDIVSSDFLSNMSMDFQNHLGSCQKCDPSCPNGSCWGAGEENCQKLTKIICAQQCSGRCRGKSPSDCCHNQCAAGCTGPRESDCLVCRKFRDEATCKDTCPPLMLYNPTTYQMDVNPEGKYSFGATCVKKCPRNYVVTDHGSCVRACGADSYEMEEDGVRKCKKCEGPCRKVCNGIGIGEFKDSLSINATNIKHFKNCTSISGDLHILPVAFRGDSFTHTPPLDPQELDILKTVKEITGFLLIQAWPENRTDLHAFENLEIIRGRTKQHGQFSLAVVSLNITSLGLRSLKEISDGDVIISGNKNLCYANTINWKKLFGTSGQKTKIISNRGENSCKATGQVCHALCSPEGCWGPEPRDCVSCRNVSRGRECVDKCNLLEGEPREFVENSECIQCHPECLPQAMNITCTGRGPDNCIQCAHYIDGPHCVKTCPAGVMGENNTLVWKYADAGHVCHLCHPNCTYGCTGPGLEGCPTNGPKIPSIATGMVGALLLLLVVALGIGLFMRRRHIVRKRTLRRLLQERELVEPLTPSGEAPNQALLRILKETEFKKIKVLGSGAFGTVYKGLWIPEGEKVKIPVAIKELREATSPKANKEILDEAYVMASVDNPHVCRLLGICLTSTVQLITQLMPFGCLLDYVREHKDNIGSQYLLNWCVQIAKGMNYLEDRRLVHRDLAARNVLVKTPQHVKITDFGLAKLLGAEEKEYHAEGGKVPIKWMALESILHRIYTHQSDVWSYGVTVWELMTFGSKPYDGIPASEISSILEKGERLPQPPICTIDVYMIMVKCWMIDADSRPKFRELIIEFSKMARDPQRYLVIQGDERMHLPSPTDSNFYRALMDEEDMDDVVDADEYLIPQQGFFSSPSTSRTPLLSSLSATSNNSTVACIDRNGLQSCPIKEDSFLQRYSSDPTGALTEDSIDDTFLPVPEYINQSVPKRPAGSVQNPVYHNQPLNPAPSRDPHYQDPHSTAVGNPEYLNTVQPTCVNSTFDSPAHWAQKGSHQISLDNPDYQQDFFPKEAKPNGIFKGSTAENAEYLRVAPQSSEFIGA
Sequence of Dickkopf-related protein 1 (Homo sapiens) (O94907 whole entry, looked up): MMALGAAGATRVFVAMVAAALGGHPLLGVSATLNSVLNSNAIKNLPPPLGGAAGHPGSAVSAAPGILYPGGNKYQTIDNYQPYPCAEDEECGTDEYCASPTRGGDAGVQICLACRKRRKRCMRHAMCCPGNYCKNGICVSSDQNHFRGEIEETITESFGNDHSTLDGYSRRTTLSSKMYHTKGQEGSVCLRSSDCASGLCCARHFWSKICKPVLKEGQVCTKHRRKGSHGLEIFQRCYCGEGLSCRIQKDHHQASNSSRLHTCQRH
Sequence of Fibroblast growth factor 10 (Homo sapiens) (O15520 whole entry, looked up): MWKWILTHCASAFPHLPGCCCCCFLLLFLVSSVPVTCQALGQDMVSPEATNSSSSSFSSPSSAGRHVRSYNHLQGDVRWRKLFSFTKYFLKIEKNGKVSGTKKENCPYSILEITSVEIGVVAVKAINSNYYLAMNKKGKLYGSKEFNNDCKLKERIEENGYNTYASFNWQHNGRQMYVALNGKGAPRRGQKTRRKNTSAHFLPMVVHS

| Compound | composite z-score [1] | composite z-score [2] | composite z-score [3] | z-score [4] | composite z-score [5] | composite z-score [6] | composite z-score [7] | composite z-score [8] | composite z-score [9] | composite z-score [10] |
| --- | --- | --- | --- | --- | --- | --- | --- | --- | --- | --- |
| COc1ccc([Si](C)(C)[C@H]2[C@H](CC(=O)N3CCC[C@H]3CO)O[C@@]3(C(=O)N(Cc4cccc(N5CCCCC5=O)c4)c4ccccc43)[C@@H]2C)cc1 | 1.01 | -0.297 | -0.441 | 1.06 (inactive) | 1.3 | 1.21 | 0.532 | 1.26 | 0.823 | 0.248 |
| CC(C)N1C(=O)[C@@]2(Cc3ccccc31)c1ccccc1C(=O)N(Cc1ccccc1)[C@H]2c1ccc(CO)cc1 | 0.0154 | -1.02 | -1.01 | 0.144 (inactive) | 0.368 | 0.241 | -0.162 | 0.245 | 0.355 | 0.931 |
| COC(=O)c1ccc(OC)c(/C=C\CC(OC(=O)c2ccncc2)c2ccccc2)c1 (stereo not given) | -0.475 | -0.367 | -0.43 | -2.07 (inactive) | 0.377 | 0.058 | 1.09 | 0.891 | 0.631 | 1.61 |
| CCCCCN1CC=CC23O[C@@H]4/C=C\CCCOC(=O)C4[C@H]2C(=O)N(CCCCCO)[C@@H]3C1=O (stereo not given in full) | 0.447 | -0.267 | 0.337 | -0.831 (inactive) | -0.566 | -0.364 | -0.779 | -0.521 | -0.833 | 0.468 |
| COC(=O)C(CC#Cc1ccc2c(c1)[C@]1(C(=O)N2)[C@H](C(N)=O)[C@H]2C(=O)O[C@H](c3ccccc3)[C@H](c3ccccc3)N2[C@@H]1c1ccccc1OCCO)C(=O)OC | 1.39 | -0.109 | 0.567 | 1.09 (inactive) | 0.785 | 1.15 | -0.0452 | 0.385 | -0.151 | -0.278 |
| [N-]=[N+]=NCc1ccccc1C[C@@]1(C(=O)NCCN2CCOCC2)N=C(c2ccc(OCCCO)cc2)O[C@@H]1c1ccccc1 | 0.365 | 0.809 | 0.996 | 0.995 (inactive) | 0.486 | -0.0659 | -0.883 | -0.192 | -0.342 | 0.293 |
| C=CC[C@]1(C(=O)NCCN2CCOCC2)N=C(c2ccc(OCCCO)cc2)O[C@H]1c1ccccc1 | 1.52 | -0.0845 | 0.942 | -0.4 (inactive) | 0.3 | 0.866 | -0.0911 | 0.281 | 0.418 | 0.772 |
| COCCCNC(=O)[C@]1(Cc2ccccc2N=[N+]=[N-])N=C(c2ccc(OCCCO)cc2)O[C@@H]1c1ccccc1 | 1.5 | 1.23 | 1.28 | 1.08 (inactive) | 0.612 | 1.25 | -0.137 | 0.597 | -0.425 | 0.97 |
| COCCOC(=O)N1C(=O)[C@@]2(c3cc(C#CCNC(N)=O)ccc31)[C@H](C(N)=O)[C@H]1C(=O)O[C@H](c3ccccc3)[C@H](c3ccccc3)N1[C@@H]2c1ccc(O)cc1 | 0.92 | 0.554 | 0.614 | 0.359 (inactive) | 0.149 | -0.575 | -0.278 | -0.239 | 0.0656 | 0.676 |
| O=C(NCC(F)(F)F)[C@@H]1c2ccccc2C(=O)N(Cc2cc(C(F)(F)F)cc(C(F)(F)F)c2)[C@H]1c1ccc(CO)cc1 | 1.78 | -0.207 | 0.272 | 0.245 (inactive) | 0.728 | -0.137 | -0.284 | -0.145 | 0.382 | 0.0807 |
| Cc1cccc([C@H]2C[C@H]3C(Br)=C[C@@]2(CO)C(=O)[C@]32CO2)c1 | 0.259 | 0.0578 | 0.382 | -0.34 (inactive) | 1.01 | 0.0353 | -0.0766 | 0.159 | -0.166 | 0.55 |
| C=CC[C@]1(C(N)=O)N=C(c2ccc(OCCCO)cc2)O[C@H]1c1ccccc1N=[N+]=[N-] | 1.56 | 1.28 | 1.26 | -0.401 (inactive) | 1.06 | 0.755 | 0.259 | 1.03 | 0.0701 | 1.48 |
| CC1CC/C=C\[C@H]2OC34C=CCN(C(C)C)C(=O)[C@H]3N(C(C)CO)C(=O)[C@@H]4C2C(=O)O1 (stereo not given in full) | 0.048 | -0.27 | -0.335 | -0.789 (inactive) | -0.171 | -0.297 | -0.467 | 0.0275 | 0.165 | 0.727 |
| CC(C)(C)OC(=O)CC[C@]1(C(=O)N2CCOCC2)COC(c2ccc(OCCCO)cc2)=N1 | 1.45 | 0.37 | 0.668 | -0.713 (inactive) | 0.164 | -0.668 | 0.727 | -0.87 | -1.34 | 0.309 |

Reference: PubChem BioAssay
